# HIV RNase H inh-1 = blocks HIV-1 RNase H cleavage of RNA/DNA duplex | P04585 | RT-RNase H RNA/DNA duplex cleavage, fluorescence | inhibition, % at 10 µM | hit rate 1.9% among 65,000; in the data active = inhibition above about 50%
# RmlC RmlD mix = inhibitors of RmlC and RmlD coupled enzymes. RmlC/RmlD coupled enzyme inhibition, 384-well mixture HTS. inhibition, % at 5.5 µM. hit rate 0.39% among 110,000. AID 1532; in the data active = inhibition above about 30%, passing the limit was not always enough; inconclusive = no clear call, values can overlap the other calls
# HIV RNase H inh-2 = confirmation of HIV-1 reverse transcriptase RNase H inhibitors | shares compounds with HIV RNase H inh-1 | Recombinant RT RNase H, fluorescent RNA/DNA duplex cleavage | inhibition, % at 10 µM | hit rate 39% among 1,000 | AID 651; in the data active = inhibition above about 48%; inconclusive = no clear call, values can overlap the other calls
# * marks the source's active call; other numbers are inactive results; ? = inconclusive; . = no result shown; + = active, no number. The entries come from a sample that favours hits as a whole.
SMILES,HIV RNase H inh-1,RmlC RmlD mix,HIV RNase H inh-2
CCN(CCO)c1nc(SC)nc2c1sc1nc(-c3ccco3)c3c(c12)CCC3,.,6.1,.
C[C@@]12CCC=C[C@H]1[C@H](c1ccc3ccccc3c1/C=C/c1ccccc1)N(Cc1ccccc1)C2=O,.,-1.8,.
Cc1cc(C)nc(SCc2n[nH]c(=S)n2C)n1,-5.1,12.8,.
CC1CCN(C(=O)CSc2nnc(-c3ccncc3)n2C)CC1,.,-11.5,.
COC(=O)c1sc(NC(C)=O)c(C(=O)OC)c1C,57.7*,0.7,0.0
COc1ccc2nc(SCC(=O)Nc3c(C)cccc3C)[nH]c2c1,.,4.5,.
O=C(COC(=O)CCC(=O)c1ccc(F)cc1)Nc1ccc(N2CCOCC2)cc1,-8.5,-3.5,.
CCN(Cc1ccccc1)S(=O)(=O)c1ccc(S(=O)(=O)N(Cc2cccc(OC)c2)CC2CCCO2)cc1 (configuration not stated),.,-1.8,.
C=CCSc1nc2c(c(=O)[nH]c(=O)n2C)n1C(C)C,75.9*,-6.5,59.4*
CCOC(=O)CSC1=C(C#N)C(c2ccccc2)C(C(C)=O)=C(C)N1 (configuration not stated),2.6,5.3,.
O=C(CSc1nc2cc(S(=O)(=O)N3CCOCC3)ccc2o1)NC1CCCc2ccccc21 (configuration not stated),85.5*,0.5,?
COc1cc(C)nc(SCC(N)=O)n1,62.4*,8.5,42.3
CC1CCN(C(=O)CSc2nncn2-c2ccccn2)CC1,75.6*,12.5,37.2
CCOC(=O)C1=C(C)NC(SCC(=O)OC)=C(C#N)C1c1ccc(C(=O)OC)cc1 (configuration not stated),80.4*,102.5,36.8
CCN1C(=O)CC(N2CCC(C(=O)OC)CC2)C1=O (configuration not stated),-18.2,-10.3,.
CCC(=O)N(CC(=O)Nc1sc(C)c(C)c1C(N)=O)C1CCCCC1,.,-13.2,.
O=[N+]([O-])c1ccc(N2CCN(C(=S)NC3CCCCC3)CC2)cc1,.,-12.7,.
O=C(CCc1ccccc1)NCCCN1CCOCC1,-17.1,-73.8,.
Cc1c(N=Cc2nc3ccccc3[nH]2)c(=O)n(-c2ccccc2)n1C,3.0,4.6,.
COc1cc(C(=O)OCC(=O)Nc2cc(C)on2)ccc1OCc1ccccc1Cl,51.7*,17.2,20.8
CCCCSc1nc2c(cnn2-c2ccc(F)cc2)c(=O)[nH]1,-4.0,-1.7,.
Cc1cc2cc(CN(Cc3ccc4c(c3)OCO4)C(=O)c3ccco3)c(=O)[nH]c2cc1C,5.8,12.3,.
CC1Oc2ccccc2C=C1C1/C(=C(/O)c2ccccc2)C(=O)C(=O)N1CCCN(C)C (configuration not stated),-0.4,9.2,.
C[C@@H]1C[C@H]2[C@@H]3C[C@H](F)C4=CC(=O)C=C[C@]4(C)[C@@]3(F)[C@@H](O)C[C@]2(C)[C@@]1(O)C(=O)CO,3.7,-12.2,.
C=CCN1C(=O)CSc2ccc(C(=O)NCCC3=CCCCC3)cc21,.,-14.0,.
SMILES,HIV RNase H inh-1,RmlC RmlD mix,HIV RNase H inh-2
CC(=O)OCC(CCn1cnc2cnc(N)nc21)COC(C)=O,.,-15.8,.
COC(=O)c1ccccc1NC(=O)Cn1cnc2c(cnn2-c2ccccc2)c1=O,74.2*,-15.0,30.4
COc1cccc(-c2nnc3sc(C4CCCCC4)nn23)c1,-64.3,6.3,.
CC[C@H](C)/C=C(C)/C=C/C1=CC2=C(Cl)C(=O)[C@@](C)(OC(C)=O)C(=O)C2=CO1,.,-13.3,.
O=C(O)c1ccccc1S(=O)(=O)Cc1ccccc1,70.8*,-12.1,14.6
CC1(C)CC2CC(C)(CN2C(=O)COC(=O)c2ccc(Cl)cc2N)C1 (configuration not stated),-4.1,-5.2,.
O=C(Nc1nc2ccccc2s1)c1cnccn1,.,-9.9,.
CCOC(=O)C(CC)Sc1nnc2c3cc(C)ccc3n(C)c2n1 (configuration not stated),.,-4.2,.
CC(C)Cn1c(SCC(=O)NC(=O)Nc2ccc3c(c2)OCCO3)nc2ccccc2c1=O,91.7*,6.7,54.4*
O=C(c1ccc2c3c(cccc13)C(=O)N(O)C2=O)N1CCCCC1,80.0*,2.9,70.3*
CN=C(Nc1cc(C)nn1CCC#N)c1ccc(F)cc1,0.3,-9.6,.
COc1ccccc1C(=O)NCCCN1CCCC1=O,-10.1,-10.6,.
COc1cccc(C(=O)Nc2ccc(-c3nc4ccccc4o3)c(O)c2)c1,66.1*,-159.6,24.1
CC1Cc2ccccc2N1S(=O)(=O)c1cccc(C(=O)OCC(=O)NC2CCS(=O)(=O)C2)c1 (configuration not stated),-13.8,10.3,.
COc1ccc(N2CCN(Cc3cc(=O)oc4cc(C)c(Cl)cc34)CC2)cc1,32.8,-11.1,.
C=CCOC(=O)CC(NC(=O)c1ccccc1)c1ccccc1 (configuration not stated),-6.0,-11.8,.
O=c1ccc2cc3c([nH]c4ccc(Br)cc43)oc-2c1O,87.7*,10.2,57.8*
Cc1cc(NC(=O)c2ccc3c(c2)C(=O)N(C2CCCCC2)C3=O)no1,64.4*,4.0,25.2
CCOc1cccc(OCCCOc2ccccc2)c1,.,10.2,.
Cc1cc2n(n1)C(c1ccsc1)Nc1ccccc1-2 (configuration not stated),-8.4,43.0,.
CCOC(=O)c1cc(-c2ccc(OC)cc2)nc2c1c(C)nn2CCC#N,.,-11.7,.
COC(=O)c1cccc(N2C(=O)c3ccccc3S2(=O)=O)c1,-2.1,79.1,.
CCCCCn1c(N2CCN(c3cccc(Cl)c3)CC2)nc2c1c(=O)[nH]c(=O)n2C,-10.0,6.7,.
Cc1ccnc(NC(=O)CCC(=O)N(CC(=O)NC2CCCCC2)c2cccc(C)c2C)c1,14.5,-5.9,.
C=CCn1c(N)c(C(=O)NCCC2=CCCCC2)sc1=S,81.2*,5.5,87.0*
SMILES,HIV RNase H inh-1,RmlC RmlD mix,HIV RNase H inh-2
Cc1ccc(-c2cc(C(F)(F)F)n3ncc(C(=O)NCc4ccco4)c3n2)cc1,62.6*,28.0,42.0
CC1CN/C(=C\C(=O)c2ccc(Cl)cc2)C(=O)N1 (configuration not stated),.,7.9,.
Cc1ccc2c(SCC(=O)NCc3ccco3)nc(-c3ccc(F)cc3)nc2c1,75.1*,8.3,54.8*
O=C(NC1CCCCCCC1)c1cnccn1,23.7,-7.9,.
CSc1ccc(C2Nc3ccccc3-c3cc(C)nn32)cc1 (configuration not stated),70.9*,-12.6,-6.3
CC(C)NC(=O)C(C)n1cccc1C(=O)c1ccccc1 (configuration not stated),-15.7,4.1,.
COC(=O)c1cc2c(=O)n3ccccc3nc2n(Cc2cccnc2)c1=N,-7.6,14.2,.
Cc1cc(C)c(NC(=O)COc2ccccc2C(=O)Nc2ccc3c(c2)oc2ccccc23)c(C)c1,.,+,.
COc1ccc(OC)c(NS(=O)(=O)Cc2ccccc2)c1,77.2*,.,?
CCOC(=O)C1Nc2c(F)cc(C)cc2C2C=CCC12 (configuration not stated),.,5.5,.
O=C1CC(c2cccs2)CC2=C1C(c1ccccc1)n1ncnc1N2 (configuration not stated),1.5,-3.8,.
Cc1cc(NC(=O)CSc2nc3ccccc3c(=O)n2Cc2ccc(F)cc2)no1,68.0*,-5.2,21.7
CCCC(=O)Nc1sc2c(c1C#N)CCCC2,5.5,-3.8,.
CCc1cc(=O)oc2cc(C)c(CN3CCCC3)c(O)c12,18.2,10.4,.
CCn1c(-c2nonc2NC(=O)c2ccccc2)nc2ccccc21,.,12.2,.
